Screens: PubChem, National Center for Advancing Translational Sciences (NCATS)
In the library only some 1.8% were active in any assay of this set; here they are far more common.
GLP1R inv ag: GLP-1 receptor (human) inverse agonism. 410,000 compounds, 1.6% hits. Potency, µM (top dose mostly 38.3 µM), without a hit: at the highest dose activity change, negative = inhibition, hits mostly inhibitors. AID 624417. HEK293 GLP-1R CRE-luciferase, luminescence, 24 h; GLP-1R form is constitutively active. P43220; further: on the % scale 0 is the no-effect control and ±100 the full control effect; nearly all actives have a fitted effect of over 55% in size
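Readout was luciferase luminescence, measured 12 min after detection reagent at room temperature. Beforehand, GLP-1R reporter HEK293 cells had sat 12 h, then received compounds for 24 hr at 37 deg C.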
GLP-1R agonist: agonists of human GLP-1 receptor; P43220; HEK293 GLP-1R CRE-luciferase, luminescence, 4-6 h; cells express a hypersensitive GLP-1R form; Potency, µM (titrated, usually from 45.6 µM), without a hit: at the highest dose activation, hits mostly activators; 380,000 compounds, 0.007% hits; AID 624172; further: % of control where 0% means no effect
HEK293 tox: cytotoxicity counter-screen for GLP-1 receptor inverse agonists | Potency, µM (top dose mostly 38.3 µM), for inactives: at the highest dose activity change, negative = inhibition, most hits filed as inhibitors | 410,000 compounds, 0.13% hits | HEK293 cAMP-luciferase reporter cells, luminescence, 24 h;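 further: loss of luciferase light is scored as toxicity; on the % scale 0 is the no-effect control and ±100 the full control effect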
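To flag toxic compounds, the library was rerun on cells for 24 hr at 37 deg C and 5% CO2. Viability-linked luminescence was captured 12 min after adding luciferase detection reagent.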
Tb PFK inh: T. brucei PFK enzyme inhibition. O15648. T. brucei PFK, ADP-Glo luminescence. Potency, µM (titrated, usually from 57.5 µM), for inactives: at the top dose activity, negative = inhibition, most hits filed as inhibitors. 330,000 compounds, 0.17% hits. AID 485367;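 further: 0% = uninhibited 1x PFK enzyme wells and -100% = no-enzyme wells; nearly all actives have a fitted effect of over 60% in size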
Target sequence (O15648 whole entry, looked up): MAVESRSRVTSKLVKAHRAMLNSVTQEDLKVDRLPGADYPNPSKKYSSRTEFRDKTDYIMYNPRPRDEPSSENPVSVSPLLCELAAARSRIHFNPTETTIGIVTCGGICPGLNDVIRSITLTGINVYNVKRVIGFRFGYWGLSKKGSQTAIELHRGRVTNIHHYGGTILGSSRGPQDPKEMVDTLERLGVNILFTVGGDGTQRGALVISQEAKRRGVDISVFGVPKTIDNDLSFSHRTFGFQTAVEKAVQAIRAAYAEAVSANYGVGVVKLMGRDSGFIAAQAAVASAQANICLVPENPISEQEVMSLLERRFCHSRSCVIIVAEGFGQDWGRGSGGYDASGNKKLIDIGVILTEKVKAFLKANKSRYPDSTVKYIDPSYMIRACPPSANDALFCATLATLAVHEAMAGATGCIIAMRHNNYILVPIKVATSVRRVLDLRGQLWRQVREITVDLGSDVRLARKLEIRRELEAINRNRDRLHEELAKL
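1.25 nM PFK with 0.5 mM F6P and 0.1 mM ATP in 0.1 M TEA pH 8.0, 5 mM MgCl2, incubated 45 min at room temperature; ADP measured by ADP-Glo luminescence; compounds titrated up to 57 uM.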
Tb PGK inh: inhibitors of T. brucei phosphoglycerate kinase | P07378 | PGK/GAPDH coupled, Kinase-Glo luminescence, 60 min | Potency, µM (series often up to 57.5 µM), for the others: at the top dose activity change, negative = inhibition, hits mostly inhibitors | 380,000 compounds, 0.043% hits; further: on the % scale 0 is the no-effect control and ±100 the full control effect; nearly all actives have a fitted effect of over 60% in size
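Recombinant glycosomal PGK reaction used 1,3-bisphosphoglycerate generated in-well by GAPDH (100nM final) in 100mM TEA pH 7.6, 5mM MgCl2, 0.01% Tween-20. After 60 minutes at room temperature, ATP was read by Kinase-Glo Plus luminescence end-point.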
Pin1 inh: inhibitors of human Pin1. Potency, µM (doses to about 115 µM), without a hit: top-dose activity, negative = inhibition, hits mostly inhibitors. AID 504891. 390,000 compounds, 0.009% hits. Pin1 FP peptide displacement, HiFluor488, 10 min. Q13526; active means well fitted inhibition curve with a large enough effect in the polarisation, with a control signal flat, not every such curve was filed as active; inconclusive means small, poorly fitted or top-dose-only effect, or effect the other way, or a change in a side signal; inactive means no such curve, though single readings can be large or run the other way; the % refers to the polarisation; further: on the % scale 0 is the no-effect control and ±100 the full control effect
Target sequence (Q13526 whole entry, looked up): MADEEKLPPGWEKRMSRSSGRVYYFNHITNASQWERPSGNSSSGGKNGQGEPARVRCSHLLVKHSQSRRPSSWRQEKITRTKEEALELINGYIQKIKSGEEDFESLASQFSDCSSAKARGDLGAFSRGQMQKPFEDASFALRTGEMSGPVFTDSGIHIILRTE
The depositor's hits bear a star; i = inactive; ? = inconclusive; nt = not tested or not shown; ! = a repeat was not active. Unless noted, the call rests on the fitted dose curve; in most records, active means well fitted curve in the direction sought with a large enough effect; inconclusive means small, poorly fitted or top-dose-only effect, or another doubt; inactive means no such curve, though single readings can be large; an effect the other way counts as inactive or inconclusive. Potency means the concentration at half of the fitted maximal effect.

SMILES	GLP1R inv ag	GLP-1R agonist	HEK293 tox	Tb PFK inh	Tb PGK inh	Pin1 inh
Cc1cc(C)cc(NC(=O)CN(C)S(=O)(=O)c2ccc3[nH]c4c(c3c2)CCCC4)c1	?	nt	6%	nt	-10%	22%
CCN(CC)CCOC(=O)c1ccc(NC(=O)c2cc3cccc(OC)c3oc2=O)cc1	-16%	nt	-1%	nt	-3%	4%
CC(C)NC(=NCc1ccc(Cl)cc1Cl)Nc1ccccc1	7.9µM*	-6%	-14%	-7%	nt	-8%
Cn1c(-c2ccccc2)cnc1SCC(=O)N1CCCc2ccccc21	?	0%	0%	-1%	0%	11%
Cc1ccc(CN2CCN(C(=O)c3cccc4ccccc34)CC2)cc1	4µM*	12%	-2%	-5%	i	-24%
Cc1ccc(C(=O)CCC(=O)NCc2ccccc2)cc1	-5%	-2%	7%	1%	-8%	0%
O=C(c1ccc(S(=O)(=O)Cc2cc(F)ccc2F)c([N+](=O)[O-])c1)N1CCCC1	8.9µM*	-4%	?	-6%	i	1%
CC1=NN(C(=O)c2ccccc2Cl)C(O)(c2ccccc2)C1 (stereo not given)	?	0%	-14%	3%	2%	-3%
COc1cc(/C=C/C(=O)c2ccc(C)c([N+](=O)[O-])c2)cc(OC)c1O	10µM*	-6%	10%	0%	-12%	-1%
CCOC(=O)c1cnc(-n2nc(C)cc2C)nc1NC1CCCC1	2.5µM*	17%	?	-17%	-1%	-4%
O=C(OCCN1C(=O)c2cccc3c(N4CCOCC4)ccc(c23)C1=O)c1ccccc1Cl	?	2%	i	2%	i	?
COc1cccc(-c2ncc3ccccc3c2COC(=O)c2ccc(F)cc2)c1	11µM*	11%	0%	-4%	-3%	?
Brc1cccc(Cn2c(-c3cncs3)nc3ccccc32)c1	0%	21%	-10%	-1%	-1%	3%
COC(=O)C1(C(=O)OC)C[C@H](/C=C/c2ccccc2)N(Cc2ccccc2OC)[C@@H]1c1cccs1	10µM*	nt	32%	nt	nt	nt
Cc1nc(-c2ccc(NC(=O)c3ccco3)cc2)cs1	1µM*	-6%	24%	-14%	-30%	3%
CCOC(=O)C1=C[C@@H](C(=O)OCC)[C@@H]2C3=C(C(=O)C2(C)C)[C@H](c2ccccc2)[C@@H]2C(=O)N(c4ccccc4)C(=O)[C@@H]2[C@@H]3C1	nt	nt	nt	nt	nt	-16%
Cc1c(Nc2nc3ccccc3n3c(C)nnc23)cccc1C(=O)O	14%	nt	-5%	nt	i	0%
CC(=O)N1CC(c2ccccc2)C(c2ccc(Cl)cc2)=N1 (stereo not given)	?	30%	-5%	0%	-9%	2%
Cc1cc2c(s1)c1cnn(Cc3ccc(Cl)c(Cl)c3)c(=O)c1n2C	nt	nt	nt	nt	nt	4%
Oc1[nH]c2ccccc2c1N=NC(=S)NCC1CCCO1 (stereo not given)	2%	12%	?	5%	1%	6%
COc1ccc(S(=O)(=O)N2c3ccccc3OCC2C)cc1 (stereo not given)	?	25%	-21%	3%	-7%	0%
COCCN=C1Sc2nc3c(C)cccc3cc2CN1Cc1ccco1	8.9µM*	3%	-3%	0%	i	39%
COCCN=c1scc(-c2ccccc2)n1/N=C/c1c[nH]c2ccccc12	4µM*	14%	-9%	0%	-9%	?
CCc1cccc(OCC(=O)Nc2ccc(C)c(S(=O)(=O)N3CCCCCC3)c2)c1	5µM*	7%	7%	0%	-4%	5%
Cc1nc2nc(C)c(CCC(=O)NCCc3ccccc3)c(C)n2n1	3%	-1%	-2%	nt	-1%	6%
SMILES	GLP1R inv ag	GLP-1R agonist	HEK293 tox	Tb PFK inh	Tb PGK inh	Pin1 inh
COc1ccc(-n2c(-c3ccc(Cl)cc3)cc3c2CC(C)(C)CC3=O)c(OC)c1	?	nt	-15%	nt	-13%	3%
O=C1C(=Cc2ccco2)CCC1=Cc1ccco1	9%	-14%	-8%	nt	3.5µM*	nt
CCN(CC)S(=O)(=O)c1ccc(NC(=O)[C@H](CSCc2ccccc2)N2Cc3ccccc3C2=O)cc1	16%	nt	-2%	nt	-3%	6%
COc1ccc(S(=O)Cc2ccc(C(=O)N3CCN(c4cccc(C)c4C)CC3)o2)cc1 (stereo not given)	7.1µM*!	-5%	2%	-2%	2%	-3%
CCOC(=O)N1CCN(S(=O)(=O)c2ccc(C(=O)N(CCCN(C)C)c3nc4c(C)c(C)ccc4s3)cc2)CC1	?	6%	-11%	0%	-1%	-2%
CCOC(=O)c1c(C)c(-c2ccccc2)n(CC(=O)NC2CCCCC2)c1C	14%	0%	?	nt	-10%	4%
CCOc1ccc(CNC(=O)C2CCN(Cc3cc4ccccc4n3Cc3ccccc3C)CC2)cc1	7.1µM*	nt	6%	nt	-10%	29%
Cc1ccc(-c2nc(-c3cccs3)c(-c3cccs3)[nH]2)cc1	?	nt	-3%	nt	-1%	-3%
COc1cc(NC(=O)c2ccc(Cl)cc2)c(OC)cc1NC(=O)CN1CCCCC1	3.5µM*	19%	?	-9%	i	-9%
O=S(=O)(/C=C/C=C/S(=O)(=O)c1ccccc1)c1ccccc1	-75%	-34%	0.63µM*	nt	-4%	3%
CCC(C(=O)NCCc1ccccc1)n1nc(C)c2sc3ccccc3c2c1=O (stereo not given)	?	nt	-4%	nt	-9%	-2%
Cc1ccc(Nc2ncc(C(=O)N3CCN(c4ccc(F)cc4)CC3)c3ccccc23)cc1Cl	2.8µM*	-2%	6%	nt	-7%	?
CCCc1ccc(-c2cc(C(=O)NCCc3ccc(S(N)(=O)=O)cc3)c3ccccc3n2)cc1	-3%	1%	-15%	-6%	-7%	-2%
CC(=O)NC1CCN(c2nc(-c3ccc(Br)cc3)cs2)CC1	nt	nt	nt	nt	nt	0%
O=C1CC(c2ccccc2)=C(c2ccccc2)C1c1ccccc1 (stereo not given)	14µM*	-4%	-30%	nt	-6%	18%
Cc1ccc(-c2ccnc(N3CCC(C(N)=O)CC3)n2)cc1	nt	nt	nt	nt	nt	8%
